Measurements from ChEMBL document CHEMBL3988442, “University of Dundee, Small-Polar-MMV Screening Library” (2021).

Each compound was assayed against T1, Arginase-2, mitochondrial (Homo sapiens) (UniProt P78540) (assay: in vitro enzyme assay to detect the production of urea directly proportional to the activity of Arginase II). Details: 33.3 µM.
T1 sequence (whole entry): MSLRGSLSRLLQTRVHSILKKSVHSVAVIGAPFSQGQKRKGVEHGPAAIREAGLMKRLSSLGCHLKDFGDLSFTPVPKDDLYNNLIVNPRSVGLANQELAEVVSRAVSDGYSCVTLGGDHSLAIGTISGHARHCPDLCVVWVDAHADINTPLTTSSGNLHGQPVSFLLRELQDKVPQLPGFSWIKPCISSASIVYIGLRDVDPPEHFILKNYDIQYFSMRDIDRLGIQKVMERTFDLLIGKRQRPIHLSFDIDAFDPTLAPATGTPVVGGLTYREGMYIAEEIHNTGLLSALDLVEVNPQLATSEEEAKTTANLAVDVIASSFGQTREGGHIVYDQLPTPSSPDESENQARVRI
Format: functional
Set-up: scale not given: in the data most compounds retested in dose-response had high values

SMILES | Percent Effect
COCCN1CC[C@@H]2O[C@@H](COCC(=O)N3CCCC3)CC[C@@H]21 | -3.99%
O=C(c1ccc[nH]1)N1CCCC(c2cc(C(F)(F)F)[nH]n2)C1 (stereo unspecified) | -1.08%
O=C(c1coc(COc2cccc(F)c2)n1)N1CC[C@H](O)[C@@H](O)C1 | 3.33%
Cc1nnc2n1CCN(CCOc1ccccc1)C2 | 3.66%
c1ccc(OCCN2CCCC(c3noc(C4CC4)n3)C2)cc1 (stereo unspecified) | -1.56%
Cn1ccc(CN2CCC(OCCc3ccccc3)CC2)cc1=O | 4.98%
COC1COC2(CCN(Cc3ccccc3Cl)CC2)C1 (stereo unspecified) | 2.29%
COc1cccc(S(=O)(=O)N2CCn3cnc(COCC4CC4)c3C2)c1 | -33.1%
Cc1ncsc1C(=O)N(C)CCc1ccncc1 | 0%
Cc1cc(C)n(C2CCCN(C(=O)Cc3csc(C)n3)C2)n1 (stereo unspecified) | 1.9%
O=C(NCCNc1cnccn1)N1CCN(Cc2cccnc2)CC1 | 1.5%
Cc1cc(NC(=O)NCC(C)O)n(C)n1 (stereo unspecified) | 0%
CCc1nccn1C1CCCN(C(=O)c2cnn(C)c2C2CC2)C1 (stereo unspecified) | -4.41%
CCOCC(O)CN1CCN(C(=O)c2cccnc2OC)CC1 (stereo unspecified) | 2.85%
O=C(CN1CCc2cncnc2C1)NCCOc1ccccc1 | -12.9%
Cc1nc(N2CCCCC2)ncc1C(=O)N1CC(C)(C)[C@@](C)(O)C1 | 4.22%
c1cncc(-c2nccc(CN3CCCC3)n2)c1 | -22%
O=C(NC1CCCC1)N1CCCC(c2nccn2Cc2ccncc2)C1 (stereo unspecified) | -0.883%
Cc1cc(CN2CCOC(CN(C)c3cccnn3)C2)no1 (stereo unspecified) | -0.21%
Cn1cc(CNCCn2cccn2)c(-c2cccnc2)n1 | 0.744%
O=C1NC2(CCN(C(=O)c3ccccc3)CC2)CC1c1cccnc1 (stereo unspecified) | -6.39%
